Only some compounds are listed: those with a hit (about 0.54% of all), similar ones and a draw of the others.
PDI turbidity – PDI (human) enzyme inhibition. AID 588391. 0.052% of 350,000 active. PDI insulin aggregation turbidity, A650, 90 min. inhibition, % at 10 µM;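 active = mean inhibition across replicates of 30% or more, whatever share of single replicates reach that level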
Rtt109 HAT inh – C. albicans Rtt109 histone acetyltransferase inhibition; purified Rtt109/Vps75, ThioGlo CoA-SH fluorescence, 4 h; 0.16% of 330,000 active; Q5AAJ8; inhibition, % at 34.9 µM;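 active = inhibition of at least 50% in every replicate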
Efflux pump inh – blocks antifungal efflux pumps in multiplex yeast assay. S. cerevisiae Candida pump triplex, Nile Red efflux. inhibition, % at 10 µM. 0.44% of 330,000 active;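 active = plate passing quality check with inhibition over a set limit, or well fluorescence over plate mean plus 4 SD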;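 also: Nile Red retained in pooled yeast measured as flow cytometry median fluorescence; 0% = buffer negative control and 100% = Enniatin B positive control; higher means more Nile Red kept so more efflux inhibition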
PvdQ inh – blocks Pseudomonas aeruginosa PvdQ acylase activity; purified PvdQ acylase, fluorescence plate reader; inhibition, % at 10 µM; 0.063% of 340,000 active; in the data active = inhibition above about 30%, passing the limit was not always enough;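 also: 0% = vehicle neutral wells and 100% = reference inhibitor wells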
ERp5 inh – inhibitors of human ERp5 | 0.05% of 350,000 active | Q15084 | inhibition, % at 9.99 µM | ERp5 insulin aggregation, absorbance 650 nm, 90 min | AID 651711;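 active = mean replicate inhibition above about 25%, with every replicate also reaching it, limit read from the data, passing the limit was not always enough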
Target sequence (Q15084 whole entry, looked up): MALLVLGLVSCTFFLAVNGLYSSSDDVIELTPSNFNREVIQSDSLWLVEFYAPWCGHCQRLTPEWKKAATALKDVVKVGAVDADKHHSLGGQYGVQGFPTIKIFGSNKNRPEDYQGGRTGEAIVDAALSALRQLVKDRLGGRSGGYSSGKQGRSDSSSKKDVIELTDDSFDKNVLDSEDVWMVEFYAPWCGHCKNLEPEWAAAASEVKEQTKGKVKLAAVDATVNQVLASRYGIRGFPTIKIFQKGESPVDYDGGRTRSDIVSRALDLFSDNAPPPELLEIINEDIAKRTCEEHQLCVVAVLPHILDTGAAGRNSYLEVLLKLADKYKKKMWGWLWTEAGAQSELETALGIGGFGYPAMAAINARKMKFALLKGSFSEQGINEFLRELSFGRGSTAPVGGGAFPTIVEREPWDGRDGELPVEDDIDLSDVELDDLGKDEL
Yeast cmpd fluor – counter-screen for efflux pump inhibitors: compound fluorescence. shares compounds with Efflux pump inh. S. cerevisiae AD/pABC3, flow cytometry. fluorescence ratio to DMSO, % at 10 µM. 4% of 1,700 active;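 active = fluorescence ratio to DMSO above its plate's cutoff, the plate mean ratio plus 5 SD, cut at about 210% in these data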;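 also: unstained yeast with no Nile Red so the signal is compound autofluorescence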
CaMdr1 efflux inh – Candida Mdr1 efflux pump inhibition; 1% of 1,700 active; inhibition, % at 10 µM; AID 588518; S. cerevisiae AD/CaMDR1, Nile Red efflux, flow cytometry; shares compounds with Efflux pump inh; in the data active = inhibition above about 26%;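 also: 0% = DMSO vehicle and 100% = reference inhibitor; higher means more Nile Red retained so more efflux inhibition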
Cdr2 pump inh – blocks the Candida albicans Cdr2 efflux pump in yeast; shares compounds with Efflux pump inh; S. cerevisiae AD/CaCDR2, Nile Red retention, flow cytometry; Nile Red retention ratio vs DMSO, % at 10 µM; 4% of 1,700 active; in the data active = Nile Red retention ratio vs DMSO above about 190%;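 also: higher ratio means more blocking of Cdr2 efflux of the dye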
Cdr1 pump inh – Candida Cdr1 efflux pump inhibition. shares compounds with Efflux pump inh. S. cerevisiae AD/CaCDR1, Nile Red efflux, flow cytometry. inhibition, % at 10 µM. 1% of 1,700 active;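 active = inhibition above the screen-wide mean plus twice its standard deviation, cut at about 32% in these data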
* = called active by the depositor; x = no result shown.

SMILES | PDI turbidity | Rtt109 HAT inh | Efflux pump inh | PvdQ inh | ERp5 inh | Yeast cmpd fluor | CaMdr1 efflux inh | Cdr2 pump inh | Cdr1 pump inh
CC(=O)N[C@@H]1CC[C@@H](CCNC(=O)Nc2ccc(C(F)(F)F)cc2)O[C@@H]1CO | x | x | x | x | 0 | x | x | x | x
CCn1c(=O)c2ccccc2n(Cc2ccc([N+](=O)[O-])cc2)c1=O | -9 | 6 | 0.6* | 7 | 0 | 97 | 0 | 118 | 0
CS(=O)(=O)Nc1ccc2c(c1)[C@@H]1C[C@@H](CC(=O)N3CCOCC3)O[C@H](CO)[C@@H]1O2 | x | x | x | x | -2 | x | x | x | x
COc1cccc(C(C(=O)NC(C)(C)C)N(C(=O)CCC(=O)Nc2cc(C)on2)C(C)C)c1OC (stereo not given) | 10 | -1 | 0 | -8 | x | 112 | 0 | 106 | 0
CC(=O)c1cccc(NC(=O)c2ccc3c(c2)CCCC3)c1 | -5 | 8 | 0 | -8 | 3 | x | x | x | x
COc1ccc(C(=O)OCC(=O)NCCN2C(=O)CSC2=O)cc1 | -4 | 1 | 0 | -3 | -3 | 108 | 0 | 91 | 0
CCn1c(-c2csc(C(C)C)c2)n[nH]c1=S | 16 | -2 | 11* | -1 | -2 | 100 | 0 | 108 | 0
COc1ccc(OC)c(CNn2c(-c3cccc(C)c3)nc3ccccc3c2=O)c1 | 2 | 4 | 0.7* | 3 | x | 90 | 0 | 100 | 0
COc1ccccc1C(=O)Nc1ccc(C2=NNC(=O)CC2C)cc1 (stereo not given) | 0 | -7 | 1.0* | 28 | x | 99 | 0 | 108 | 0
O=c1oc2ccccc2c2c1C(c1ccc(Cl)cc1)Nc1ccc3ccccc3c1-2 (stereo not given) | -12 | -5 | 1.0* | -15 | x | 103 | 0 | 114 | 0
O=C(N/N=C/c1c(Cl)cccc1Cl)c1n[nH]c2c1CCCC2 | -1 | -1 | 0 | -11 | -10 | x | x | x | x
O=C(C[C@@H]1C[C@H]2c3cc(NC(=O)Nc4ccccc4F)ccc3O[C@H]2[C@@H](CO)O1)NCCc1ccccc1 | x | x | x | x | -4 | x | x | x | x
CC(=O)c1c(N2CCOCC2)[nH]c(-c2ccccc2)nc1=S | 9 | 11 | 0 | 4 | -6 | 102 | 0 | 101 | 0
O=C1/C(=C\c2ccco2)SC(=S)N1c1ccc(O)cc1 | -4 | 8 | 0.4* | 9 | 3 | 103 | 0 | 98 | 0
Cc1cc(C)c(S(=O)(=O)Nc2ncn[nH]2)c(C)c1 | -5 | -2 | 0 | -10 | 3 | x | x | x | x
CC(C)NC(=O)Nc1ccc2c(c1)CC(=O)N([C@@H](C)CO)C[C@@H](C)[C@H](CN(C)C(=O)Nc1ccccc1)O2 | x | x | x | x | 1 | x | x | x | x
Cc1ccc(NC(=O)C[n+]2cc(-c3ccccc3)n3c2CCC3)cc1 | -2 | x | 0 | x | -8 | x | x | x | x
CCCC(=O)Nc1ccc(C(=O)NNC(=O)c2cccs2)cc1 | 4 | 3 | 11* | -7 | -2 | 89 | 0 | 96 | 0
C[C@@H]1O[C@@H](Oc2c(-c3cc(O)c(O)c(O)c3)oc3cc(O)cc(O)c3c2=O)[C@H](O)[C@H](O)[C@H]1O | 47* | 6 | 0 | -12 | 12 | x | x | x | x
Cc1nnc(Nc2ccc(C(=O)NCCO)cc2)c2ccccc12 | 1 | 8 | 0 | -10 | x | x | x | x | x
CC(C(=O)N1CCc2ccccc21)N1CCN(S(=O)(=O)c2ccc(C(F)(F)F)cc2)CC1 (stereo not given) | -3 | -1 | 0.7* | -10 | 3 | 106 | 0 | 116 | 0
COc1ccc2c3c(n(C)c2c1)[C@H](CO)N(C(=O)C1CCCC1)CC31CCN(Cc2cccc(F)c2)CC1 | x | x | x | x | -7 | x | x | x | x
C[C@H](CO)N1C[C@H](C)[C@@H](CN(C)CC2CC2)Oc2ccc(NC(=O)Cc3ccccc3)cc2C1=O | x | x | x | x | -5 | x | x | x | x
Cc1ccc(C(=O)N2CCC3(CC2)Oc2ccc(Cl)cc2C(=O)C32CC(c3cccnc3)=NO2)s1 (stereo not given) | -2 | 8 | 0 | -13 | 3 | 111 | 0 | 127 | 0
O=C(Cc1ccccc1)NN1C(=O)/C(=C/c2ccc(C(=O)O)cc2)SC1=S | 2 | 25 | 0 | 3 | -1 | 98 | 0 | 92 | 0
SMILES | PDI turbidity | Rtt109 HAT inh | Efflux pump inh | PvdQ inh | ERp5 inh | Yeast cmpd fluor | CaMdr1 efflux inh | Cdr2 pump inh | Cdr1 pump inh
COc1ccc(C(=O)NC23CC4CC(CC(C4)C2)C3)cc1 | 2 | -3 | 0 | -6 | 2 | x | x | x | x
CC(C)c1ccc(/C=c2\sc3nc(-c4ccncc4)nn3c2=O)cc1 | 4 | 2 | 0 | -7 | x | 105 | 0 | 108 | 0
Fc1ccc(CN2CCN(c3ncnc4scc(-c5ccccc5)c34)CC2)cc1 | 0 | -4 | 1.7* | -12 | -2 | 100 | 0 | 93 | 0
CC(C)N(C)CCOC(=O)c1ccccc1Br | -2 | -13 | 13* | -12 | x | 131 | 2 | 163 | 2
COc1ccc(-c2cc(N3C(=O)Nc4ccccc4N3O)n[nH]2)cc1 | -3 | 10 | 6.5* | -12 | x | 98 | 0 | 100 | 0
Cc1ccc(C(=O)N2CCN(c3ccc(NC(=O)CSc4ccc(Cl)cc4)cc3)CC2)cc1 | -24 | 2 | 8.0* | -3 | x | 105 | 0 | 110 | 0
O=C1NC(=S)S/C1=C\c1ccc(SCc2ccccc2)o1 | -4 | 10 | 4.5* | 0 | x | 121 | 0 | 187* | 0
Cc1noc(C)c1S(=O)(=O)Nc1ccc2c(c1)C(=O)N([C@@H](C)CO)C[C@@H](C)[C@@H](CN(C)C(=O)CCC(F)(F)F)OCCCC[C@H](C)O2 | x | x | x | x | -2 | x | x | x | x
N#C/C(=C/c1ccc(-c2ccc(S(N)(=O)=O)cc2)o1)c1nc2ccccc2s1 | -8 | -4 | 2.6* | 0 | x | 99 | 1 | 150 | 0
O=C(COC(=O)CCN1C(=O)/C(=C\C=C\c2ccccc2)SC1=S)Nc1cc(F)ccc1F | 4 | -4 | 0.8* | -8 | -1 | 105 | 0 | 106 | 0
CCCN1C[C@@H](C)[C@@H](OC)CN(C)C(=O)c2cc(NC(=O)Nc3ccccc3F)ccc2OC[C@H]1C | x | x | x | x | 3 | x | x | x | x
COc1cc2c(=O)n(Cc3ccco3)c(=O)n(CC(=O)c3cccc(Br)c3)c2cc1OC | x | x | 1.0* | x | x | 87 | 0 | 105 | 0
N#CC1=C(N)C2=C(N3CCCCC3)CCCC2C1(C#N)C#N (stereo not given) | 5 | 20 | 0 | -1 | x | x | x | x | x
CCOC(=O)C1=C(C)Nc2sc(C(=O)c3ccc(OC)cc3)c(N)c2C1c1ccc(C(=O)OC)cc1 (stereo not given) | 2 | 1 | 11* | -7 | -5 | 106 | 0 | 107 | 0
C[C@H]1CCCCO[C@H](CN(C)C(=O)c2ccccc2)[C@@H](C)CN([C@@H](C)CO)C(=O)c2cc(NC(=O)Nc3ccc(C(F)(F)F)cc3)ccc2O1 | x | x | x | x | 5 | x | x | x | x
C[C@H]1CN([C@@H](C)CO)C(=O)c2cc(-c3cccc(C#N)c3)cnc2O[C@H]1CN(C)Cc1cncnc1 | x | x | x | x | -4 | x | x | x | x

From PubChem BioAssay
